Shown are actives, neighbours in structure and some others; about 2.2% of the full set was active somewhere.
HTR2A ag: mouse Htr2a agonists via beta-arrestin recruitment, primary screen, cell-based, luminescence. AID 624169, 2012. 0.66% of 360,000 active. CHO-K1 mHTR2A beta-arrestin complementation; percent of 30 µM serotonin response. activation, % at 7.6 µM. 5-hydroxytryptamine receptor 2A (Mus musculus), P35363;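 active = activation above a run cutoff, the mean activation of all tested compounds plus 3 SD, cut at about 14% in these data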
Target sequence (P35363 whole entry, looked up): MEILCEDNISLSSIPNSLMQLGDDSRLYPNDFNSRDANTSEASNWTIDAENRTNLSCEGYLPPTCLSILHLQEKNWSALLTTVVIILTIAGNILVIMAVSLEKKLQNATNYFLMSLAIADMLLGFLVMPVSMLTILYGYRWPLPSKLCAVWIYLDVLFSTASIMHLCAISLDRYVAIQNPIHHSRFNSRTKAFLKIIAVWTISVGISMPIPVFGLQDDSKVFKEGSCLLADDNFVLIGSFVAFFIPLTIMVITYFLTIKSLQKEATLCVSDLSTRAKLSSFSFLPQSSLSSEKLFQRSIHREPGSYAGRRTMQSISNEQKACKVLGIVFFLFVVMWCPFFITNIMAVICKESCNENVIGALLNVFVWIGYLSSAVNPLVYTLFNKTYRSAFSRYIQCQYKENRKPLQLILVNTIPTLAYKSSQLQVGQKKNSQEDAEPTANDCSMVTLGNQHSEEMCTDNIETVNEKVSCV
HTR5A inv ctr: HTR5A inverse agonists in luminescence cell assay, primary screen, counter-screen for OPRM1-OPRD1 heterodimer inverse agonist project, full-deck HTS; 5-hydroxytryptamine receptor 5A (Homo sapiens), P47898; HTR5A cell line, inverse agonism; inhibition, % at 9.3 µM; 0.083% of 340,000 active; AID 504634, 2011; in the data active = inhibition mostly above about 23%, no sharp cut-off; inactive = mostly below about 18%
MOR-DOR inv ag: inverse agonists of MOR-DOR heterodimerization, primary screen, cell-based, luminescence; Mu-type opioid receptor (Homo sapiens) + Delta-type opioid receptor (Homo sapiens), …; cell-based MOR-DOR heterodimer luminescence, inverse agonism; inhibition, % at 9.3 µM; 0.21% of 340,000 active; in the data active = inhibition above about 22%, passing the limit was not always enough
OPRM1-OPRD1 ag: agonists of OPRM1-OPRD1 heterodimerization, primary screen, cell-based, luminescence; AID 504326, 2011; 0.3% of 340,000 active; Mu-type opioid receptor (Homo sapiens) + Delta-type opioid receptor (Homo sapiens), …; activation, % at 9.3 µM; cells; in the data active = activation above about 18%
sPLA2-III inh: human group III sPLA2 inhibitors, primary screen, biochemical, QFRET, BODIPY PC-A2 liposome substrate; Group 3 secretory phospholipase A2 (Homo sapiens), Q9NZ20; QFRET BODIPY PC-A2 liposome hydrolysis, fluorescence; inhibition, % at 12.2 µM; 0.56% of 370,000 active; AID 743126, 2013;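 active = inhibition above mean plus 3 SD of compounds lying within the high and low control bounds, cut at about 19% in these data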
HTR5A ag: HTR5A agonists in luminescence cell assay, primary screen, counter-screen for OPRM1-OPRD1 heterodimer agonist project, full-deck HTS; cell-based; AID 504692, 2011; 0.61% of 340,000 active; activation, % at 9.3 µM; in the data active = activation mostly above about 9.5%, no sharp cut-off; inactive = mostly below about 7.6%
MOR ag counter: OPRM1 agonists via beta-arrestin recruitment, confirmation, counter-screen for mouse HTR2A agonist project, cell-based, luminescence, single concentration; shares compounds with HTR2A ag; U2OS OPRM1 beta-arrestin PathHunter; DMSO 0%, DAMGO 9.3 µM 100%; activation, % at 9.3 µM; 5.3% of 2,300 active;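 active = mean activation above the mean of DMSO-only wells plus 3 SD, cut at about 0.5% in these data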
HTR2A ag conf: mouse HTR2A agonists, beta-arrestin recruitment, confirmation, cell-based, luminescence, CHO-K1 PathHunter, triplicate; AID 624381, 2012; DMSO 0%, 30 µM serotonin 100%; activation, % at 7.6 µM; shares compounds with HTR2A ag; 19% of 2,300 active;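 active = mean activation across triplicates above the hit threshold derived in the original primary screen, cut at about 15% in these data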
Numbers stand for hits; . = inactive; / = not tested or not shown.

SMILES | HTR2A ag | HTR5A inv ctr | MOR-DOR inv ag | OPRM1-OPRD1 ag | sPLA2-III inh | HTR5A ag | MOR ag counter | HTR2A ag conf
CCCN1CCO[C@@H]2c3cc(O)ccc3OC[C@H]21 | 58 | . | . | . | . | . | . | 161
CC(=O)C1=C(C)OC2=C(C(=O)CCC2)[C@@]12C(=O)N(C)c1ccccc12 | / | / | / | / | . | / | / | /
CC[C@H](C)[C@@H]1NC(=O)CNC(=O)c2csc(n2)[C@H](C(C)(C)O)OC(=O)C(C)(C)[C@H](CCCC(C)(Cl)Cl)OC(=O)c2csc1n2 | 15 | / | / | / | . | / | . | .
COc1ccc(C(c2nnnn2-c2ccc(OC)cc2)N2CCC(n3c(=O)[nH]c4ccccc43)CC2)cc1 (configuration not stated) | . | / | / | / | . | / | / | /
N#CC1c2ccccc2C=CN1C(=O)c1ccc(N(CCCl)CCCl)cc1 (configuration not stated) | 24 | / | / | / | . | / | . | .
COc1ccc(-n2nnnc2C(c2cc3ccccc3o2)N2CCC(n3c(=O)[nH]c4ccccc43)CC2)cc1 (configuration not stated) | 16 | / | / | / | . | / | / | .
CCCCn1c(O)c(C(=O)/C=C/c2ccc3c(c2)OCO3)c(=O)[nH]c1=O | 27 | . | . | . | . | . | . | .
CCCC1(CC(C)CC)C(=O)NC(=O)NC1=O (configuration not stated) | . | / | / | / | . | / | / | /
Brc1ccc2c(c1)-n1nncc1CNC2 | / | / | / | / | . | / | / | /
C[C@H](N)CN1CCc2ccc(Br)cc21 | 49 | . | . | . | . | . | . | 36
CC(N)Cc1c[nH]c2ccc(OCc3cccs3)cc12 (configuration not stated) | 22 | . | . | . | . | . | . | .
CN1C2CCC1C(C(=O)Oc1ccccc1)C(c1ccc(Cl)cc1)C2 (configuration not stated) | / | / | / | / | . | / | / | /
CC(C)(C)c1cc(OC(=O)Cc2ccccc2)ccc1O | 15 | . | . | . | . | . | . | .
CC(C)(O)/C=C/C(=O)C(C)(O)C1C(O)CC2(C)C3CC=C4C(C=C(O)C(=O)C4(C)C)C3(C)C(=O)CC12C (configuration not stated) | 30 | . | . | . | . | . | . | .
NC1CCc2cc(O)c(O)cc2C1 (configuration not stated) | 58 | . | . | . | . | . | . | 153
COc1cccc(-c2ccc3c(c2)C2c4cnnn4-c4ccccc4C(=O)N2CC3)c1 (configuration not stated) | / | / | / | / | . | / | / | /
CCCCCn1c(=O)c(C(=O)NCc2ccco2)c(O)c2ccccc21 | 18 | . | . | . | . | . | . | .
CC(C)(C)n1nnnc1C(c1ccccc1)N1CCC2(CC1)C(=O)NCN2c1ccccc1 (configuration not stated) | . | / | / | / | . | / | / | /
COc1cc2c(c3oc4cccc(O)c4c(=O)c13)[C@@H]1C=CO[C@@H]1O2 | / | / | / | / | . | / | / | /
C[C@]12CC[C@H](O)C[C@@H]1CC[C@@H]1[C@@H]2CC[C@]2(C)C(=O)CC[C@@H]12 | 22 | . | . | . | . | . | . | .
O=C(COc1ccc2ccccc2c1)N1CCN(Cc2c[nH]c3ccccc23)CC1 | 34 | . | . | . | . | . | . | 19
CCCCC1(CC)COP(=O)(OCC(Cl)(Cl)Cl)OC1 (configuration not stated) | 20 | . | . | . | . | . | . | .
Cc1nc2cc(OC(=O)N(C)Cc3cccc(-c4ccncc4)c3)ccc2s1 | 20 | / | / | / | / | / | . | .
CCOP(=O)(OCC)C(O)c1ccccc1 (configuration not stated) | 16 | . | . | . | . | . | . | .
CC(=O)c1cccc(OCC(O)CN2CC=C(c3ccccc3)CC2)c1 (configuration not stated) | 19 | . | . | . | . | . | . | 79
SMILES | HTR2A ag | HTR5A inv ctr | MOR-DOR inv ag | OPRM1-OPRD1 ag | sPLA2-III inh | HTR5A ag | MOR ag counter | HTR2A ag conf
CN(Cc1cccc(-c2ccncc2)c1)C(=O)Oc1ccccc1Cl | . | / | / | / | / | / | / | /
O=C1C=CC(=O)C=C1 | 35 | . | . | . | . | . | 0.9 | .
CCC(C)(O)C(=O)OC1C(=O)OC2CC3C(C)=CC(O)C(O)C3(C)C3C4(O)OCC23C1C(C)C4O (configuration not stated) | . | / | / | / | . | / | / | /
C[C@]12CCC3[C@@H](CC[C@@H]4C[C@H](O)CC[C@]34C)[C@@H]1CCC2=O (some centres not stated) | . | . | . | . | . | . | / | /
Cc1nc2ccccn2c1P(=S)(c1ccccc1)c1ccccc1 | . | / | / | / | . | / | / | /
C[C@@]12CC[C@@H](c3cc4c(cc3C1)OCO4)N2c1ccccc1 | . | / | / | / | . | / | / | /
COc1cccc(C(=O)C2CCCN(C3CCOCC3)C2)c1 (configuration not stated) | . | . | . | . | . | . | / | /
CC[C@H](C)[C@@H]1NC(=O)[C@@H](CC(C)C)NC(=O)[C@H](C(C)C)NC(=O)[C@H]2CSSC[C@H](NC1=O)C(=O)N2 | 57 | / | / | / | . | / | 1.7 | 41
O=c1[nH]c2ccccc2n1C1CCN(C(c2cc3ccccc3o2)c2nnnn2-c2ccc3c(c2)OCCO3)CC1 (configuration not stated) | . | / | / | / | . | / | / | /
N#CC12CNCC1CN=N2 (configuration not stated) | 22 | . | . | . | . | . | . | .
Cc1c(CCC(=O)N2C[C@H]3C[C@@H](C2)c2cccc(=O)n2C3)c(=O)oc2c(C)c(O)ccc12 | . | / | / | / | . | / | / | /
O=C(/C=C/c1ccc2c(c1)OCO2)c1c(O)n(CCC2=CCCCC2)c(=O)[nH]c1=O | . | . | . | . | . | . | / | /
O=C(NCCN1CCC2(CC1)C(=O)NCN2c1ccccc1)c1ccc(F)cc1 | / | / | / | / | . | / | / | /
O=C(NCCN1CCC2(CC1)C(=O)NCN2c1ccccc1)c1ccc2ccccc2c1 | / | / | / | / | . | / | / | /
Clc1cccc(N2CCNCC2)n1 | 39 | . | . | . | . | . | . | 24
O=C(COc1ccc(Br)cc1)N1CCN(Cc2c[nH]c3ccccc23)CC1 | 56 | . | . | . | . | . | . | 28

Screens from PubChem BioAssay.
